# Assay results: PubChem BioAssay (Tox21)
# Records with an inconclusive call do not appear. Unmarked numbers belong to inactive results. Activity calls are given as the source filed them. Calls follow the shape of the dose curve; as a rule, active = well fitted inhibition curve with a large enough effect in the repeat runs; inconclusive = weak or mixed curves; inactive = no such curve, though single readings can be large or run the other way.
# Target: Cytochrome P450 1A2 (Homo sapiens) (UniProt P05177)
# Test: Cytochrome P450 Family 1 Subfamily A Member 2 (CYP1A2) small molecule antagonists: luciferase reporter qHTS assay (AID 1671199); also: nearly all actives have a fitted effect of over 50% in size
# Conditions: P450-Glo CYP1A2 enzyme, luciferin luminescence, 1 h; series mostly up to 115 µM; activity change, negative = inhibition: at the top concentration
# In short: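 P450-Glo CYP1A2 enzyme–proluciferin substrate mix with compound 10 min at room temperature, then NADPH regeneration 1 h at room temperature. Luciferin detection reagent added, luminescence read after 20 min; furafylline positive control.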
# % is scaled to controls: 0 for no effect and ±100 for the full control effect; potency is read from the fitted curve at half-maximal effect.
# Sequence of Cytochrome P450 1A2 (Homo sapiens) (P05177 whole entry, looked up): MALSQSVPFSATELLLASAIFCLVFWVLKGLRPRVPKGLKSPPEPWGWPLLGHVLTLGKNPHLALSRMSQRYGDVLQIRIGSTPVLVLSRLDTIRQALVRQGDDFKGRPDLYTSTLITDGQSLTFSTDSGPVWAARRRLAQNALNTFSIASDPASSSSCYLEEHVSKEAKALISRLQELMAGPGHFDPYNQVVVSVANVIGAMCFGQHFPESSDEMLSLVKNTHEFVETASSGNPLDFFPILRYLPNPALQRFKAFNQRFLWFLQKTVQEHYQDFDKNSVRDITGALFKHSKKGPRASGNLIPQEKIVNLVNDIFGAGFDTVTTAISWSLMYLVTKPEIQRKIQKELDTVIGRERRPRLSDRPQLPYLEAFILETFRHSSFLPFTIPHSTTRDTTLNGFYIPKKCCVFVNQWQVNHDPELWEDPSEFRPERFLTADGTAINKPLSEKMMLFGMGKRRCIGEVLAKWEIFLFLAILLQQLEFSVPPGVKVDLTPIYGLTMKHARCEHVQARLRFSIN
Compound,"activity change, negative = inhibition",Potency
CCS(=O)(=O)C(C)(C)S(=O)(=O)CC,11.9% [at 53 µM],
O=[N+]([O-])c1cc(Cl)c(Cl)c(Cl)c1,,11.1 µM (active)
C[N+](C)=CCl,-10.3%,
CCC(C)(C)c1cc(-n2nc3ccccc3n2)c(O)c(C(C)(C)CC)c1,,36.1 µM (active)
OCCSCSCCO,-16.2%,
C=C(C)CN(CC)c1c([N+](=O)[O-])cc(C(F)(F)F)cc1[N+](=O)[O-],,31.7 µM (active)
O=NN1CCN(N=O)CC1,-27.7%,
O=CNC(N1CCN(C(NC=O)C(Cl)(Cl)Cl)CC1)C(Cl)(Cl)Cl (stereo not drawn),-7.78%,
CCOC(=O)CP(=O)(OCC)OCC,-21.2%,
C[C@H]1CCC[C@H](O)CCCCCc2cc(O)cc(O)c2C(=O)O1,,35.8 µM (active)
CC(C)CC(N(C)C)C1(c2ccc(Cl)cc2)CCC1 (stereo not drawn),-13.3% [at 53 µM],
C[C@@H]1CN(C2CCC(C#N)(c3ccc(F)cc3)CC2)CC[C@]1(C(=O)O)c1ccccc1 (stereo partly drawn),-4.2% [at 53 µM],
COc1cc(OC)nc(Oc2cccc(Oc3nc(OC)cc(OC)n3)c2C(=O)O)n1,0.0511%,
CCNc1nc(NC(C)C)nc(OC)n1,,25.2 µM (active)
COc1cc2c(cc1OC)[C@@]13CCN4CC5=CCO[C@H]6CC(=O)N2[C@H]1[C@H]6[C@H]5C[C@H]43,-10.7%,
CC(Oc1ccc(Oc2ncc(C(F)(F)F)cc2Cl)cc1)C(=O)O (stereo not drawn),,39.9 µM (active)
NC1=NC(=O)C(c2ccccc2)O1 (stereo not drawn),-9.39% [at 53 µM],
OC(Cn1cncn1)(c1ccc(F)cc1)c1ccccc1F (stereo not drawn),,31.7 µM (active)
